A selection: hits, their analogues and other compounds. The true share with any hit is near 8%.
MCF10A rereplic: induces DNA re-replication in MCF 10a normal breast cells. MCF 10A DNA re-replication, Hoechst nuclear intensity, 48 h. 350,000 compounds, 2.9% hits. Potency, µM (highest dose often 46.1 µM), without a hit: at the top dose activity, positive = re-replication, hits mostly activators; note: % of control where 0% means no effect; nearly all actives have a fitted effect of over 50% in size
HT1080 IDH1KD tx: kills HT-1080 cells with IDH1 knockdown; HT-1080 IDH1 knockdown viability, ATP luminescence, 48 h; Potency, µM (titrated, usually from 46.1 µM), for inactives: top-dose activity, negative = toxicity, most hits filed as cytotoxic; 360,000 compounds, 2% hits; AID 686971;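 note: 0% = DMSO wells and -100% = cell-free medium wells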
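HT-1080-IDH1KD cells (IDH1 knocked down), 750/well in RPMI with 5% FBS, treated with compound 48 h at 37 degrees C. Viability by CellTiter-Glo luminescence, normalised to DMSO and no-cell wells; concentration-response curves classed.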
KB-V1 MDR tox: KB-V1 MDR subline cytotoxicity; KB-V1 MDR cells viability, CellTiter-Glo, 72 h; Potency, µM (series often up to 46.1 µM), most hits filed as cytotoxic; 400,000 compounds, 3.4% hits; note: % is set by controls: 0 for no effect and ±100 for the full control effect; nearly all actives have a fitted effect of over 60% in size
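Drug-selected KB-V1 cells, grown in DMEM lacking phenol red with 10% FBS, receive compound titrations; after three days at 37 degrees C, surviving cell ATP is quantified by CellTiter-Glo luminescence and responses normalized and curve-fitted.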
SW480 rereplic: inducers of DNA re-replication in SW480 colon cancer cells; Potency, µM (series often up to 46.1 µM), for inactives: at the highest dose re-replication activation, actives largely listed as activators; 340,000 compounds, 1.8% hits; SW480 DNA re-replication, Hoechst DNA content imaging, 48 h; note: % of control where 0% means no effect; nearly all actives have a fitted effect of over 55% in size
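250 cells/well; 23 nL cpd via pin tool; 48 hr, 37 C, 5% CO2; Hoechst 40 min; imager read of total nuclear intensity, ex 405/em 500-530 nm.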
KB-3-1 tox: kills parental KB-3-1 adenocarcinoma cells. KB-3-1 viability, CellTiter-Glo ATP luminescence, 72 h. AID 1347075. Potency, µM (titrated, usually from 46.1 µM), actives largely listed as cytotoxic. 400,000 compounds, 1.4% hits; note: % is set by controls: 0 for no effect and ±100 for the full control effect; nearly all actives have a fitted effect of over 60% in size
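Cytotoxicity in the drug-sensitive parental line KB-3-1 was scored as loss of CellTiter-Glo luminescence following 72 h incubation with compound. Values come from curve fitting of normalized concentration-response data.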
HT1080-NT tox: kills 2HG-producing HT-1080-NT fibrosarcoma cells. HT-1080-NT fibrosarcoma viability, CellTiter-Glo ATP luminescence, 48 h. Potency, µM (series often up to 46.1 µM), inactives show top-dose activity, negative = less viability, actives largely listed as cytotoxic. 360,000 compounds, 1.6% hits;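 note: NT is the 2HG producing partner of a matched IDH1 knockdown line; 0% = DMSO-treated cells and -100% = media-only wells without cells; nearly all actives have a fitted effect of over 55% in size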
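HT-1080-NT; 750 cells/well; 5% FBS RPMI; 48 h compound, 37 degrees C; CellTiter-Glo luminescence; curve fitting and curve-class assignment.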
* marks the source's active call; other numbers are inactive results; [ ] = another dose, or the depositor's remark. Calls come from the whole dose curve; as a rule, active = well fitted curve in the direction sought with a large enough effect; inconclusive = small, poorly fitted or top-dose-only effect, or another doubt; inactive = no such curve, though single readings can be large; an effect the other way counts as inactive or inconclusive. Potency is the fitted concentration of half-maximal effect.

Screening COC(=O)c1ccc(NC(=O)C(=O)N2CCN(C(=S)Nc3ccc(C)cc3)CC2)cc1 returned MCF10A rereplic 26%, HT1080 IDH1KD tx -11%, KB-V1 MDR tox inactive, SW480 rereplic 0%, KB-3-1 tox inactive and HT1080-NT tox 6%.
For CN(C(=O)c1cccc(Nc2ccc(-c3ccc4c(c3)OCCO4)nn2)c1)C1CCCCC1 the results were MCF10A rereplic inconclusive, HT1080 IDH1KD tx 15µM*, KB-V1 MDR tox inconclusive, SW480 rereplic 14%, KB-3-1 tox inconclusive and HT1080-NT tox inconclusive.
Screening CC/C(=C/c1ccccc1)c1cccc2[nH]c3c(OC)cccc3c12 returned MCF10A rereplic 21µM*, HT1080 IDH1KD tx inconclusive, KB-V1 MDR tox inconclusive, SW480 rereplic 11%, KB-3-1 tox inconclusive and HT1080-NT tox inconclusive.
`COc1cccc(NC(=O)CCc2nc(-c3ccccc3F)no2)c1` gave MCF10A rereplic 20%, HT1080 IDH1KD tx -1%, KB-V1 MDR tox inactive, SW480 rereplic 4%, KB-3-1 tox inactive and HT1080-NT tox -23%.
Screening COc1ccc(/C=N\NC(=O)c2ccccc2Br)cc1COc1c(F)c(F)cc(F)c1F returned MCF10A rereplic 4.6µM*, HT1080 IDH1KD tx inconclusive, SW480 rereplic inconclusive and HT1080-NT tox -17%.
For CCOC(=O)[C@H]1[C@H]2COc3ccc(C)cc3[C@@H]2N2C(=O)c3cc(Br)ccc3NC(=O)[C@@]12C the results were MCF10A rereplic 2%, HT1080 IDH1KD tx -11%, KB-V1 MDR tox inconclusive, SW480 rereplic inconclusive, KB-3-1 tox inconclusive and HT1080-NT tox -11%.
CCCCOc1cccc(C(=O)N(Cc2ccc(Cl)cc2)C2CCS(=O)(=O)C2)c1 (stereo not given) was read as KB-V1 MDR tox inconclusive and KB-3-1 tox inactive.
`C[n+]1ccc(/C=C/c2ccc(C=S)cc2)c2ccccc21` gave KB-V1 MDR tox inactive and KB-3-1 tox inconclusive.
`C=CC[n+]1cccc2cc(Br)ccc21` gave KB-V1 MDR tox inactive and KB-3-1 tox inactive.
For Cc1ccccc1NC(=O)CCCCC(=O)Nc1ccccc1C the results were MCF10A rereplic 7%, HT1080 IDH1KD tx 10%, KB-V1 MDR tox inactive, SW480 rereplic inconclusive, KB-3-1 tox inactive and HT1080-NT tox -3%.
COc1cc(OC)cc(-c2ncc3ccccn23)c1 was read as MCF10A rereplic inconclusive, HT1080 IDH1KD tx -20%, KB-V1 MDR tox inconclusive, SW480 rereplic -2%[9.22 µM], KB-3-1 tox 21µM* and HT1080-NT tox -3%.
For O=C(NCc1ccccn1)c1cc(-c2ccc(Br)cc2)nc2ccccc12 the results were MCF10A rereplic inconclusive, HT1080 IDH1KD tx 12%, KB-V1 MDR tox 2.6µM*, SW480 rereplic -10%, KB-3-1 tox inactive and HT1080-NT tox 9%.
Screening O=C(N/C(=C\c1cccs1)C(=O)N1CCCCCC1)c1ccccc1 returned MCF10A rereplic 1%, HT1080 IDH1KD tx 2%, KB-V1 MDR tox inactive, SW480 rereplic -2%, KB-3-1 tox inactive and HT1080-NT tox -2%.
`COCCN(CC(=O)Nc1ccccc1C(F)(F)F)C(=O)/C=C/c1cc(Cl)c2c(c1)OCCO2` gave MCF10A rereplic 12%, HT1080 IDH1KD tx -34%, KB-V1 MDR tox 3.7µM*, SW480 rereplic 17%, KB-3-1 tox inactive and HT1080-NT tox -1%.
Screening COC(=O)c1ccccc1NC(=O)CSc1nc(-c2ccco2)cc(C(F)(F)F)n1 returned MCF10A rereplic 0%, HT1080 IDH1KD tx 3.5µM*, KB-V1 MDR tox inconclusive, SW480 rereplic 0%, KB-3-1 tox inconclusive and HT1080-NT tox inconclusive.

Source: PubChem (National Center for Advancing Translational Sciences (NCATS))
